Rows were chosen to be rich in hits. Some 7.3% of all compounds tested hit in one or more screens of this group.
NPC1 promoter act – qHTS Assay for NPC1 Promoter Activators; Huh7 NPC1 promoter luciferase reporter, 24 h; Potency, µM (series often up to 9.22 µM), most hits filed as activators; hit rate 2.4% among 320,000; AID 485313, 2010; also: nearly all actives have a fitted effect of over 60% in size
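Compounds in DMSO were transferred onto Huh7 NPC1-luciferase reporter cells pre-incubated 2 h; after 24 h at 37 °C, Amplite reagent was dispensed and luminescence recorded 10 min later.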
SMN2 splice up – qHTS Assay for Enhancers of SMN2 Splice Variant Expression; HEK293 SMN2-luciferase splicing reporter, luminescence, 30-36 h; Potency, µM (series often up to 46.1 µM), usual class: activators; hit rate 2.8% among 210,000; also: nearly all actives have a fitted effect of over 55% in size
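qHTS luciferase splicing reporter: luminescence rises when SMN2 exon 7 is included in transfected HEK293 cells. Compound exposure lasted 30-36 h at 37C, with 4.5 mM final sodium butyrate as control, followed by a ONE-Glo read.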
Luc counter – Counterscreen for Luciferase (Kinase-Glo TM) Inhibition; Potency, µM (highest dose often 38.3 µM), hits mostly inhibitors; hit rate 0.28% among 200,000; Kinase-Glo luciferase, ATP luminescence, 8 min; Luciferin 4-monooxygenase (Photuris pensylvanica), Q27757; also: nearly all actives have a fitted effect of over 60% in size
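Inhibition of Kinase-Glo luciferase light generation was assessed at 10 uM ATP in pH 7.2 imidazole buffer, with luminescence measured after eight minutes at ambient temperature.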
FLuc modulator – qHTS profiling assay for firefly luciferase inhibitor/activator using purifed enzyme and Km concentrations of substrates (counterscreen for miR-21 project); Luciferin 4-monooxygenase (Photinus pyralis), P08659; purified FLuc, Km substrates, luminescence inhibition; Potency, µM (doses to about 57.5 µM), usual class: inhibitors; hit rate 6.9% among 360,000; AID 588342, 2011; also: nearly all actives have a fitted effect of over 55% in size
Target sequence (P08659 whole entry, looked up): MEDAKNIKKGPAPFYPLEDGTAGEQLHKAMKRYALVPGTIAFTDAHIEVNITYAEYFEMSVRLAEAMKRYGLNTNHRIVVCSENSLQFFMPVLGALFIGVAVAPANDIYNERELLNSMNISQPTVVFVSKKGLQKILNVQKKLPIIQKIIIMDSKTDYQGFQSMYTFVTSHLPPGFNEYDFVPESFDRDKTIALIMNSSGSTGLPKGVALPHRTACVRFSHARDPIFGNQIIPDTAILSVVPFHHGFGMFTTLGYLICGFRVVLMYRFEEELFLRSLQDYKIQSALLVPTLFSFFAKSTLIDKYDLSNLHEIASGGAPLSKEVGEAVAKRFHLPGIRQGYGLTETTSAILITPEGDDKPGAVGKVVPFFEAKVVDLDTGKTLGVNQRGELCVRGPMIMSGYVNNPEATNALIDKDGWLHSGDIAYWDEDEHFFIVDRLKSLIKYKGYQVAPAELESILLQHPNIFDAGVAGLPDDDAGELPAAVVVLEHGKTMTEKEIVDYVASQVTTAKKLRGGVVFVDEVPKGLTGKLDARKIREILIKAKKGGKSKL
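Biochemical qHTS of compounds, final roughly 60 µM downward over six points, against 10 nM purified firefly luciferase using Km concentrations of substrates (10 uM D-luciferin, 10 uM ATP) in Tris acetate pH 7.5 buffer; luminescence output.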
ELG1 genotoxic – qHTS screen for small molecules that induce genotoxicity in human embryonic kidney (HEK293T) cells expressing luciferase-tagged ELG1. AID 504466, 2011. Potency, µM (highest dose often 46 µM), actives largely listed as activators. HEK293T ELG1-luciferase reporter, luminescence, 16 h. hit rate 1.3% among 330,000; also: nearly all actives have a fitted effect of over 60% in size
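Reporter readout depends on ELG1 protein level, which increases with genetic stress. After 16 hr compound exposure at 37 °C, luciferase activity was quantified using ONE-Glo.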
Rab9 prom act – qHTS Assay for Rab9 Promoter Activators; AID 485297, 2010; Huh7 Rab9 promoter-luciferase reporter, luminescence, 24 h; hit rate 2.8% among 320,000; Potency, µM (top dose mostly 9.22 µM), actives largely listed as activators; also: nearly all actives have a fitted effect of over 60% in size
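Luminescence read-out: Huh7 cells stably expressing Rab9-luciferase, treated 24 h with compound at 37 °C, then lysed with luciferase reagent for 10 min at ambient before reading.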
Numbers stand for hits; [ ] = dose if it differs, or a comment. Calls follow the shape of the dose curve; as a rule, active = well fitted curve in the direction sought with a large enough effect; inconclusive = small, poorly fitted or top-dose-only effect, or another doubt; inactive = no such curve, though single readings can be large; an effect the other way counts as inactive or inconclusive.

`CCN(CC)CCCCn1c(-c2ccccc2)nc2c(N(CCOC)CCOC)nc(C)nc21` gave SMN2 splice up inactive and Luc counter inactive.
`O=C(OCc1csc(-c2ccccc2)n1)C1=NN(c2ccccc2)C(=O)CC1` gave NPC1 promoter act inactive, FLuc modulator inconclusive, ELG1 genotoxic inactive and Rab9 prom act inactive.
CC(C)(C)c1ccc(C(=O)CCC(=O)OCC(=O)NCCc2ccc(S(N)(=O)=O)cc2)cc1 was read as NPC1 promoter act inactive, FLuc modulator 12µM, ELG1 genotoxic inactive and Rab9 prom act inactive.
`C=CCNc1nc(-c2ccc(Cl)cc2)cs1` gave NPC1 promoter act 2.82µM, SMN2 splice up 25.1µM, Luc counter inactive, FLuc modulator 1.35µM, ELG1 genotoxic inactive and Rab9 prom act 2µM.
O=C1c2ccccc2C(=O)c2c1ccc(C(=O)O)c2-c1ccc2ccccc2c1 was read as SMN2 splice up inactive[9.22 µM] and Luc counter inactive[7.66 µM].
Screening Cc1ccccc1NC(=O)CCc1c(C)nn(-c2ccc(N3CCCCC3)nn2)c1C returned NPC1 promoter act inactive, FLuc modulator inconclusive, ELG1 genotoxic inactive[9.26 µM] and Rab9 prom act inactive.
Screening C=CCN=c1scc(-c2ccco2)n1/N=C/c1ccc(O)c(O)c1O returned NPC1 promoter act inactive, FLuc modulator 4.78µM, ELG1 genotoxic inconclusive and Rab9 prom act inconclusive.
For Cc1cc(C)c(C(CC(=O)c2cccs2)C(C#N)C#N)c(C)c1 (stereo unspecified) the results were NPC1 promoter act inconclusive, SMN2 splice up inconclusive, Luc counter inactive, FLuc modulator 12µM, ELG1 genotoxic 18µM and Rab9 prom act 3.5µM.
`O=C(Nc1ccccc1O)c1ccc(Cl)cc1` gave NPC1 promoter act 3.16µM, SMN2 splice up inactive, Luc counter inactive, FLuc modulator 26.9µM, ELG1 genotoxic inconclusive and Rab9 prom act inconclusive.
Screening CC(C)c1ccc(NCCC(=O)c2ccc(Br)cc2)cc1 returned NPC1 promoter act inactive, SMN2 splice up inactive, Luc counter inactive, FLuc modulator inactive, ELG1 genotoxic inactive and Rab9 prom act inactive.
For Cc1nnc(-c2ccccc2)o1 the results were NPC1 promoter act inactive, FLuc modulator inactive, ELG1 genotoxic inactive and Rab9 prom act inactive.
Screening CCC(=O)N1c2ccccc2C(N(C(=O)CC)c2ccccc2)CC1C (stereo unspecified) returned NPC1 promoter act inactive, FLuc modulator inactive, ELG1 genotoxic 23.1µM and Rab9 prom act inactive.
Screening Cc1ccc(NC(=O)CSc2ncnc3ccccc23)cc1S(=O)(=O)N1CCCCC1 returned NPC1 promoter act inactive, SMN2 splice up inactive, Luc counter inactive, FLuc modulator inactive, ELG1 genotoxic inactive and Rab9 prom act inactive.
COc1cccc(/C(C)=N/NS(=O)(=O)c2ccc(Cl)cc2)c1 was read as NPC1 promoter act inactive, SMN2 splice up inactive, Luc counter inactive, FLuc modulator inconclusive, ELG1 genotoxic inactive and Rab9 prom act inactive.
For CCCN1CCN(C(=O)Cn2ncc3c4ccccc4n(Cc4cccc(Cl)c4)c3c2=O)CC1 the results were SMN2 splice up inactive and FLuc modulator inactive.
Screening CN(C)C(=O)COC(=O)c1ccccc1Nc1ccc(SC(F)F)cc1 returned NPC1 promoter act inconclusive, SMN2 splice up 12.6µM, Luc counter inactive, FLuc modulator 26.9µM, ELG1 genotoxic inconclusive and Rab9 prom act inconclusive.
For CC(C)(O)c1cc(=O)sc2nc3ccccc3n12 the results were NPC1 promoter act 3.5µM, SMN2 splice up 14µM, Luc counter inactive, FLuc modulator 9.5µM, ELG1 genotoxic inconclusive and Rab9 prom act 0.56µM.
`O=C(Nc1ccc(Cl)cc1F)c1cc(S(=O)(=O)NCc2ccc3c(c2)OCO3)ccc1F` gave FLuc modulator inactive.
For Cc1ccc(SCCNC(=O)CN(c2cccc(C)c2C)S(C)(=O)=O)cc1 the results were SMN2 splice up inactive and FLuc modulator inactive.
`Cc1ccc(CCNC(=O)c2ccc3nc(N4CCC(C)CC4)sc3c2)cc1` gave SMN2 splice up inactive and FLuc modulator inactive.
For Cc1csc(=N)n1-c1ccc(Cl)cc1 the results were NPC1 promoter act inconclusive, SMN2 splice up inactive, Luc counter inactive, FLuc modulator 9.5µM, ELG1 genotoxic inconclusive and Rab9 prom act 3.5µM.
For O=c1c(Cl)c(Nc2cccc(Cl)c2)cnn1-c1nc2ccccc2s1 the results were NPC1 promoter act inconclusive, SMN2 splice up 10µM, Luc counter inactive, FLuc modulator 4.78µM, ELG1 genotoxic inconclusive and Rab9 prom act inconclusive.
`Cc1cc(C)c2nc(NC(=O)c3ccc([N+](=O)[O-])o3)sc2c1` gave NPC1 promoter act inactive, FLuc modulator inconclusive, ELG1 genotoxic inactive and Rab9 prom act inactive.
CCn1nc(C)c2c(-c3ccccc3)cc(=O)n(C(C)C(=O)NCCc3ccccc3)c21 (stereo unspecified) was read as FLuc modulator inactive.
`CC1CCc2c(sc3nc(CSc4ncn[nH]4)[nH]c(=O)c23)C1` (stereo unspecified) gave NPC1 promoter act inactive, FLuc modulator 15.1µM, ELG1 genotoxic inactive and Rab9 prom act inactive.
COc1ccc(C2CC(c3ccc4ccccc4c3OC(C)=O)=NN2C(C)=O)cc1 (stereo unspecified) was read as NPC1 promoter act 4µM, FLuc modulator inactive, ELG1 genotoxic inconclusive and Rab9 prom act 4µM.
Cc1ccc(/C=N/NC(=O)c2cc(-c3ccccc3)nc3ccccc23)o1 was read as NPC1 promoter act inactive, FLuc modulator 12µM, ELG1 genotoxic inactive and Rab9 prom act inactive.
`CCOC(=O)c1c(S(=O)(=O)N2CCC(C(=O)N3CCN(c4cccc(C)c4C)CC3)CC2)c(C)n(C)c1C` gave FLuc modulator inactive.
For CCn1c(C(=O)NCc2ccccc2)cc2sc(Cl)cc21 the results were SMN2 splice up inactive and FLuc modulator inconclusive.
Screening COC(=O)c1ccc(NC(=O)Cc2coc3cc(C)ccc23)cc1 returned SMN2 splice up inconclusive and FLuc modulator inactive.
For COCCn1c(=O)[nH]c2cc(C(=O)OC)ccc2c1=O the results were NPC1 promoter act inactive, SMN2 splice up inactive, Luc counter inactive, FLuc modulator inactive, ELG1 genotoxic inactive and Rab9 prom act inactive.
CCNC(=S)N/N=C/c1sc(N2CCCCC2)nc1-c1cccs1 was read as NPC1 promoter act inactive, Luc counter 11µM, FLuc modulator 1.9µM, ELG1 genotoxic inconclusive and Rab9 prom act inconclusive.
